Read-out in assay [1]: Monocyte Chemoattractant Protein-1 (MCP1), CCL2 (gene 6347)
Put plainly: BSK_hDFCGF_MCP1: BioMAP Diversity Plus: hDFCGF Assay for Monocyte Chemoattractant Protein-1 (MCP1) Biomarker Activity (AID 2284285). The conditions noted are these: primary human foreskin fibroblasts. The procedure, abridged:
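MCP-1 ELISA readout was taken 24 hours after dosing primary human dermal fibroblasts in the hDFCGF system, with DMSO as baseline. Parallel sulforhodamine B staining of total protein tracked overt cytotoxicity.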

Read-out in assay [2]: Vascular cell adhesion molecule 1 (VCAM1), VCAM1 (gene 7412)
Put plainly: BSK_IMphg_VCAM1: BioMAP Diversity Plus: IMphg Assay for Vascular cell adhesion molecule 1 (VCAM1) Biomarker Activity (AID 2284286). The following applies: primary human endothelial cells with macrophages. The gist of the method:
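ELISA read-out of VCAM-1 on venular endothelial cell/macrophage co-cultures at 24 h post-treatment, with DMSO as baseline and positive-direction fitting. Parallel sulforhodamine B total-protein staining (560 nm) served as the overt cytotoxicity measure.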

Read-out in assay [3]: Intercellular Adhesion Molecule 1 (ICAM1), ICAM1 (gene 3383)
Put plainly: BSK_hDFCGF_ICAM1: BioMAP Diversity Plus: hDFCGF Assay for Intercellular Adhesion Molecule 1 (ICAM1) Biomarker Activity (AID 2284287). The conditions noted are these: primary human foreskin fibroblasts. The gist of the method: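 ICAM-1 ELISA readout 24 h after dosing, DMSO as baseline, in human dermal foreskin fibroblast cultures. Cytotoxicity checked in parallel wells by SRB staining (0.1% SRB, 10% TCA fixation, 560 nm).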

Read-out in assay [4]: CD40, CD40 (gene 958)
Put plainly: BSK_IMphg_CD40: BioMAP Diversity Plus: IMphg Assay for CD40 Biomarker Activity (AID 2284288). The conditions noted are these: primary human endothelial cells with macrophages. The procedure, abridged: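 ELISA read-out of cell-surface CD40 at 24 h in human venular endothelial cell/macrophage co-cultures. Activity fitted in the positive direction against DMSO; parallel SRB staining (560 nm) gauges overt cytotoxicity.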

Read-out in assay [5]: TIMP metallopeptidase inhibitor 2 (TIMP2), TIMP2 (gene 7077)
Briefly: BSK_hDFCGF_TIMP2: BioMAP Diversity Plus: hDFCGF Assay for TIMP metallopeptidase inhibitor 2 (TIMP2) Biomarker Activity (AID 2284289). The conditions noted are these: primary human foreskin fibroblasts. The gist of the method: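 Primary human foreskin fibroblasts in the hDFCGF system, dosed for 24 h; TIMP-2 level measured by ELISA, fitted in the positive direction against DMSO; cytotoxicity checked in parallel by sulforhodamine B total protein staining.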

Read-out in assay [6]: Interleukin-1 alpha (IL1a), IL1A (gene 3552)
Put plainly: BSK_IMphg_IL1a: BioMAP Diversity Plus: IMphg Assay for Interleukin-1 alpha (IL1a) Biomarker Activity (AID 2284290). The following applies: primary human endothelial cells with macrophages. The gist of the method:
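IL-1α is quantified by ELISA at 24 h in the endothelial/macrophage IMphg co-culture, with gain of signal fitted relative to DMSO. Parallel SRB total-protein staining flags overt toxicity.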

Read-out in assay [7]: E-selectin (Homo sapiens) (UniProt P16581)
Briefly: BSK_IMphg_ESelectin: BioMAP Diversity Plus: IMphg Assay for Eselectin Biomarker Activity (AID 2284291). The conditions noted are these: primary human endothelial cells with macrophages. The procedure, abridged:
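Analysed against DMSO baseline in the positive fitting direction, this endpoint is an ELISA read of E-selectin. It comes from human venular endothelial cells co-cultured with macrophages, sampled 24 h post-dose.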

Read-out in assay [8]: Macrophage colony-stimulating factor (MCSF), CSF1 (gene 1435)
Put plainly: BSK_IMphg_MCSF: BioMAP Diversity Plus: IMphg Assay for Macrophage colony-stimulating factor (MCSF) Biomarker Activity (AID 2284293). The following applies: primary human endothelial cells with macrophages. The gist of the method: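 M-CSF was measured by ELISA in human venular endothelial cell/macrophage co-cultures dosed for 24 hours. Sulforhodamine B staining of parallel cultures assessed cytotoxicity; data fitted against DMSO baseline.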

Read-out in assay [9]: Interleukin-10 (IL10), IL10 (gene 3586)
Briefly: BSK_IMphg_IL10: BioMAP Diversity Plus: IMphg Assay for Interleukin-10 (IL10) Biomarker Activity (AID 2284294). The conditions noted are these: primary human endothelial cells with macrophages. The gist of the method:
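IL-10 read by ELISA after 24 h chemical exposure of primary human venular endothelial cell/macrophage cocultures, with DMSO as baseline. Parallel SRB staining (560 nm) gauged overt cytotoxicity.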

The nature of assay [10]: BSK_IMphg_SRB.Mphg: Macrophage Viability Assessment in the BioMAP Diversity Plus: IMphg Assay (AID 2284295). The following applies: primary human endothelial cells with macrophages. The procedure, abridged: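 Cytotoxicity read-out: parallel cultures fixed with 10% TCA, stained with 0.1% sulforhodamine B, read at 560 nm. System combines venular endothelium and macrophages; sampled 24 h post-dosing, fitted positively relative to DMSO control.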

Read-out in assay [11]: Thrombomodulin, THBD (gene 7056)
Put plainly: BSK_LPS_Thrombomodulin: BioMAP Diversity Plus: LPS Assay for Thrombomodulin Biomarker Activity (AID 2284296). The conditions noted are these: primary human HUVEC with PBMC. The gist of the method:
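Thrombomodulin on the surface of LPS-activated endothelial/PBMC co-cultures was quantified by ELISA at 24 hours post-dosing, with DMSO as baseline. Parallel SRB total-protein staining flagged overt cytotoxicity.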

Read-out in assay [12]: CD69, CD69 (gene 969)
Put plainly: BSK_LPS_CD69: BioMAP Diversity Plus: LPS Assay for CD69 Biomarker Activity (AID 2284303). The conditions noted are these: primary human HUVEC with PBMC. The gist of the method: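 CD69 surface levels were read by ELISA after 24 h chemical treatment of an LPS-stimulated HUVEC plus PBMC co-culture; positive-direction fit against DMSO vehicle.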

Assay [13] can be described thus: BSK_IMphg_SRB: Viability Assessment in the BioMAP Diversity Plus: IMphg Assay (AID 2284292).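 Also: measured one day after compound addition.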 The conditions noted are these: primary human endothelial cells with macrophages. The gist of the method:
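SRB viability endpoint: cultures of human endothelial cells plus macrophages fixed with 10% TCA, stained with 0.1% SRB, read at 560 nm 24 h post-dosing. Only gain-of-signal fitted, relative to DMSO.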

Where a structure was tested more than once in an assay, its records may differ in their call. Activity calls are given as the source filed them. The calls were made as follows: active = hit-call score of the fitted dose curve at least 0.9, where 1 is the maximum; inactive = score below 0.9.

Chain of E-selectin (Homo sapiens) (P16581 whole entry, looked up): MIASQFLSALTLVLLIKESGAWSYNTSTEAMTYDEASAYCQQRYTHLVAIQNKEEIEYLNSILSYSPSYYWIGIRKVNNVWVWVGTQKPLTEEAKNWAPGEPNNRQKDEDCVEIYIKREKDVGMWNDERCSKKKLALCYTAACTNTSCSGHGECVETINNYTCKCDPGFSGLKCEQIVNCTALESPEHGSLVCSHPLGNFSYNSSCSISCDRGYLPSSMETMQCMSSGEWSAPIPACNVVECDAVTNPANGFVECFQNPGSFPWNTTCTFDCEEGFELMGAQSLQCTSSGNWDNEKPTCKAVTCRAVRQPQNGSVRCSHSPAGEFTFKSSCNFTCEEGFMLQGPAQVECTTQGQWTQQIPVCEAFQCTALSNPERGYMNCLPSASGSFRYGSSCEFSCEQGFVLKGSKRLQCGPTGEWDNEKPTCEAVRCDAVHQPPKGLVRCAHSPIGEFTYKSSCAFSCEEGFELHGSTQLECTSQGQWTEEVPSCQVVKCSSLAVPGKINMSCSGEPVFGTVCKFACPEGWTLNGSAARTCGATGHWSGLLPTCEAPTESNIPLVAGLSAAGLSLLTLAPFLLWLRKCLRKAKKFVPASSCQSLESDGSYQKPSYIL

As for `O=C(O)C(F)(F)C(F)(F)C(F)(F)C(F)(F)C(F)(F)C(F)(F)C(F)(F)C(F)(F)C(F)(F)C(F)(F)C(F)(F)C(F)(F)C(F)(F)F`, the outcome in assay [1], in [2], in assay [3], in [4], in assay [5] and in [6] was inactive. In addition, the outcome in assay [7], in assay [8], in assay [9], in [10], in assay [11] and in [12] was inactive.
Turning to `OCC(F)(F)C(F)(F)C(F)(F)C(F)(F)C(F)(F)C(F)(F)F`, the AC50 in assay [1] is 23 µM (active); in assay [10], 21.6 µM (active). For the same molecule, the outcome in [1], in assay [2], in assay [3], in assay [4], in assay [6] and in assay [13] was inactive. The outcome in [8], in assay [9], in assay [10], in assay [11] and in [12] was inactive.
On to `C=CC(=O)OCC(F)(F)C(F)(F)C(F)(F)C(F)(F)C(F)(F)C(F)(F)C(F)(F)F`, for which the result in assay [1], in [2], in assay [3], in assay [4], in [6] and in [13] was inactive. The outcome in [8], in assay [9], in [10], in assay [11] and in assay [12] was inactive. In addition, in assay [4], the AC50 was 6.54 µM (active).
As for `CCCCCCCCC(F)(F)C(F)(F)C(F)(F)C(F)(F)C(F)(F)C(F)(F)F`, the outcome in assay [1], in [2], in assay [3], in assay [4], in assay [6] and in [13] was inactive. In addition, the outcome in [8], in assay [9], in assay [10], in assay [11] and in [12] was inactive.
On to `O=C(CC(=O)C(F)(F)C(F)(F)F)C(F)(F)F`, for which the result in assay [1], in assay [2], in [3], in assay [4], in assay [6] and in [7] was inactive. Further, the outcome in [8], in assay [9], in [10], in [11] and in assay [12] was inactive.
On to `FC(F)(F)C(F)(F)C(F)(F)C(F)(F)C(F)(F)C(F)(F)CC1CO1` (stereo unspecified), for which the outcome in [1], in assay [2], in assay [3], in assay [4], in assay [6] and in assay [13] was inactive. Further, the result in assay [8], in assay [9], in assay [10], in [11] and in assay [12] was inactive.
On to `O=C(O)C(F)(F)C(F)(F)C(F)(F)C(F)(F)F`, for which the outcome in [1], in assay [2], in assay [3], in assay [4], in [6] and in assay [7] was inactive. Also, the result in [8], in assay [9], in assay [10], in assay [11] and in [12] was inactive.
`FC(F)(F)C(F)(F)C(F)(F)N(C(F)(F)C(F)(F)C(F)(F)F)C(F)(F)C(F)(F)C(F)(F)F`: the result in assay [1], in assay [2], in assay [3], in assay [4], in assay [6] and in [7] was inactive. Further, the outcome in assay [8], in assay [9], in assay [10], in assay [11] and in assay [12] was inactive.
As for `FC(F)(F)C(F)(F)C(F)(F)C(F)(F)CCI`, the result in assay [1], in assay [2], in assay [3], in [4], in assay [6] and in assay [8] was inactive. Further, the result in [9], in assay [10], in assay [11] and in assay [12] was inactive.
Regarding `FC(F)(F)C(F)(F)C(F)(F)C(F)(F)C(F)(F)C(F)(F)C(F)(F)I`, the result in [1], in [2], in [3], in [4], in [6] and in [7] was inactive. The outcome in assay [8], in [9], in assay [10], in assay [11] and in assay [12] was inactive.
On to `FC(F)(F)C(F)(F)C(F)(F)C(F)(F)C(F)(F)C(F)(F)C(F)(F)C(F)(F)F`, for which the result in [1], in [2], in assay [3], in [4], in [6] and in assay [8] was inactive. Besides, the result in assay [9], in [10], in [11] and in assay [12] was inactive.
For `CCO[Si](CCC(F)(F)C(F)(F)C(F)(F)C(F)(F)C(F)(F)C(F)(F)F)(OCC)OCC`, the outcome in assay [1], in assay [2], in assay [3], in assay [4], in assay [6] and in assay [8] was inactive. The outcome in assay [9], in assay [10], in assay [11] and in assay [12] was inactive.
As to `O=C(O)C(F)(F)C(F)(F)F`, the result in [1], in assay [2], in assay [3], in assay [4], in assay [6] and in [8] was inactive. Besides, the result in assay [9], in assay [10], in assay [11] and in [12] was inactive.
Take `FC(F)(F)C(F)(F)C(F)(F)C(F)(F)C(F)(F)C(F)(F)CCS`: the outcome in assay [1], in assay [2], in [3], in assay [4], in [6] and in [13] was inactive. The outcome in assay [8], in [9], in assay [10], in assay [11] and in assay [12] was inactive. For the same molecule, the AC50 in assay [9] is 2.49 µM (active); in assay [10] it was 2.57 µM (active).

For orientation: AC50 means the midpoint of the concentration-response curve, whichever way the signal moves.

The values above are taken from PubChem BioAssay (EPA / NIEHS).
